The values that follow come from PubChem BioAssay (NCI).

Among the test systems are SR leukemia; RPMI-8226 leukemia; OVCAR-8 ovarian; OVCAR-5 ovarian; OVCAR-4 ovarian; SK-OV-3 ovarian; IGROV1 ovarian; HS 578T breast; NCI/ADR-RES ovarian.
Common to all, as to assay: NCI-60 one-dose screen, 48 h (100 = growth as untreated, 0 = no growth, -100 = all killed)
Details in all cases: 10 µM unless noted

Compounds without any hit were thinned out: in the full panel of roughly 83,000, 20% have a hit.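 Compound tested at a single concentration for 48 hours in 96-well plates; a percent growth value below 10 was scored as active.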 Unmarked numbers belong to inactive results. Calls of active or inactive are those of the source.

Turning to `CCc1cc(O)ccc1Nc1cc(-c2ccc(-n3cccn3)cc2)[nH]n1`, the growth in the assay on SR leukemia was 68.9%; with RPMI-8226 leukemia, 53.5%; in the assay with OVCAR-8 ovarian it was 58%; in the assay with OVCAR-5 ovarian, 78.5%; in the assay with OVCAR-4 ovarian, 49%; in the assay with SK-OV-3 ovarian, 87.2%. Moreover, the growth with IGROV1 ovarian is 86.4%; in the assay with HS 578T breast, 105%; with NCI/ADR-RES ovarian it was 63.8%.

In the case of `O=C(Nc1cc(C(F)(F)F)cc(C(F)(F)F)c1)Nc1ccc2oc(=O)ccc2c1`, the growth with SR leukemia is 14%; in the assay with RPMI-8226 leukemia it was -21.5% (active); in the assay on OVCAR-8 ovarian, 14.2%; in the assay with OVCAR-5 ovarian, 18%; in the assay with OVCAR-4 ovarian it was 32.6%; with SK-OV-3 ovarian, -1.5% (active). The results for the growth with IGROV1 ovarian, in the assay with HS 578T breast and in the assay with NCI/ADR-RES ovarian were 17.3%, 36.8% and 4.16% (active), respectively.

With `O=C1Nc2cc(Cl)ccc2/C1=C\c1ccc(OCc2ccccc2)cc1`, the growth is 105% in the assay on SR leukemia; 107% in the assay on RPMI-8226 leukemia; 100% in the assay on OVCAR-8 ovarian; 101% in the assay on OVCAR-5 ovarian; 96.3% in the assay with OVCAR-4 ovarian; 103% with SK-OV-3 ovarian. The values for the growth with IGROV1 ovarian, with HS 578T breast and with NCI/ADR-RES ovarian were 91.6%, 96.7% and 104%, respectively.

Take `CN1CCN(Cc2ccc(NC(=O)c3cncc(C#Cc4cnc5ccc(N)nn45)c3)cc2C(F)(F)F)CC1`: the growth in the assay on SR leukemia is 5.19% (active); in the assay with RPMI-8226 leukemia, 24.7%; with OVCAR-8 ovarian, 16.5%; with OVCAR-5 ovarian it was 32%; in the assay with OVCAR-4 ovarian, 46.1%; in the assay on SK-OV-3 ovarian, 45.3%. Further, the growth in the assay on IGROV1 ovarian was -4.68% (active); with HS 578T breast it was 20.6%; in the assay with NCI/ADR-RES ovarian it was 89.8%.

In the case of `CCn1c2ccc(/C=N/N(C)S(=O)(=O)CCN(C)C)cc2c2cc(/C=N/N(C)S(=O)(=O)CCN(C)C)ccc21`, the growth was 2.12% (active) with SR leukemia; 65.2% in the assay on RPMI-8226 leukemia; 48.9% in the assay on OVCAR-8 ovarian; 82.6% in the assay with OVCAR-5 ovarian; 69.2% with OVCAR-4 ovarian; 106% in the assay with SK-OV-3 ovarian. For the same molecule, the growth is 2.68% (active) in the assay on IGROV1 ovarian, 76.8% in the assay with HS 578T breast and 54.7% in the assay with NCI/ADR-RES ovarian.

With `CNC(=O)c1cc(N2CCc3cc(NC(=O)Nc4ccc(N5CCOCC5)c(C(F)(F)F)c4)ccc32)ccn1`, the growth is 14.4% in the assay with SR leukemia; 16% with RPMI-8226 leukemia; 23.5% with OVCAR-8 ovarian; 57.4% with OVCAR-5 ovarian; 41.4% with OVCAR-4 ovarian; 80% with SK-OV-3 ovarian. The growth in the assay with IGROV1 ovarian is 37.3%; with HS 578T breast, -0.517% (active); in the assay with NCI/ADR-RES ovarian, 16.8%.

As to `O=C(N/N=C/c1cc2ccccc2nc1Cl)c1cc(-c2nc3ccccc3[nH]2)nc2ccccc12`, the growth in the assay with SR leukemia was 83.6%; with RPMI-8226 leukemia, 82.7%; with OVCAR-8 ovarian, 96.3%; with OVCAR-5 ovarian it was 106%; in the assay on OVCAR-4 ovarian, 86.3%; in the assay with SK-OV-3 ovarian, 106%. Moreover, the growth in the assay with IGROV1 ovarian was 87.5%; in the assay on HS 578T breast, 108%; in the assay on NCI/ADR-RES ovarian, 93.3%.

As to `N#C/C(=C\c1cccc2c1OCO2)C(=O)Nc1sc2c(c1C#N)CCCC2`, the growth in the assay on SR leukemia is 90.3%; in the assay on RPMI-8226 leukemia it was 101%; in the assay with OVCAR-8 ovarian it was 105%; in the assay on OVCAR-5 ovarian, 101%; with OVCAR-4 ovarian, 108%; with SK-OV-3 ovarian, 98.5%. Also, the growth was 100% in the assay with IGROV1 ovarian, 102% in the assay with HS 578T breast and 106% with NCI/ADR-RES ovarian.

In the case of `O=C(O)CC1CCN(c2ccc3nnc(Cl)n3n2)CC1`, the growth is 110% with SR leukemia; 111% in the assay with RPMI-8226 leukemia; 104% in the assay with OVCAR-8 ovarian; 97.3% in the assay with OVCAR-5 ovarian; 108% in the assay with OVCAR-4 ovarian; 96.2% with SK-OV-3 ovarian. Moreover, the results for the growth in the assay on IGROV1 ovarian, in the assay with HS 578T breast and in the assay on NCI/ADR-RES ovarian were 102%, 102% and 98.6%, respectively.

In the case of `CCN(CC)c1ccc(/C=N/NC(=O)c2ccc(S(N)(=O)=O)cc2)cc1`, the growth in the assay on SR leukemia is 14.1%; in the assay with RPMI-8226 leukemia, 34.3%; in the assay on OVCAR-8 ovarian, 14.6%; in the assay on OVCAR-5 ovarian, 46.7%; in the assay with OVCAR-4 ovarian, 30.4%; in the assay with SK-OV-3 ovarian, 35.5%. Also, the growth in the assay on IGROV1 ovarian was 19.9%; in the assay on HS 578T breast, 64.1%; with NCI/ADR-RES ovarian it was 53.8%.

On to `CSc1ccc(/C(=N/N=C(N)N)c2ccc(Cl)cc2)cc1`, for which the growth was -15.7% (active) in the assay with SR leukemia; 6.98% (active) with RPMI-8226 leukemia; -18.4% (active) in the assay with OVCAR-8 ovarian; 11.4% in the assay with OVCAR-5 ovarian; 57% in the assay with OVCAR-4 ovarian; 24.7% with SK-OV-3 ovarian. The growth in the assay on IGROV1 ovarian was 4.76% (active); in the assay on HS 578T breast, 4% (active); in the assay with NCI/ADR-RES ovarian, -3.46% (active).

Consider `Clc1ccc2[nH]cc(-c3nn4cc(-c5ccncc5)nc4s3)c2c1`, for which the growth was 28.8% with SR leukemia; 53.2% with RPMI-8226 leukemia; 10.6% in the assay on OVCAR-8 ovarian; 98.8% in the assay with OVCAR-5 ovarian; 43.2% in the assay on OVCAR-4 ovarian; 15.4% with SK-OV-3 ovarian. The growth in the assay with IGROV1 ovarian is 44.6%; in the assay with HS 578T breast, 31.2%; in the assay with NCI/ADR-RES ovarian, 2.69% (active).

On to `N#Cc1c(-c2cccs2)c(C#N)c(=O)n(Cc2nc3ccccc3[nH]2)c1N`, for which the growth in the assay with SR leukemia is 92.5%; in the assay with RPMI-8226 leukemia, 95.9%; with OVCAR-8 ovarian it was 95.1%; in the assay with OVCAR-5 ovarian, 116%; in the assay on OVCAR-4 ovarian, 99.6%; in the assay with SK-OV-3 ovarian, 95.4%. The growth in the assay with IGROV1 ovarian is 61.7%; in the assay on HS 578T breast it was 102%; in the assay with NCI/ADR-RES ovarian it was 99.5%.

Regarding `CCN(CC)c1ccc(/C=N/NC(=O)c2ccc(S(N)(=O)=O)cc2)c(O)c1`, the growth is 10.5% in the assay on SR leukemia; 38.3% with RPMI-8226 leukemia; 13.1% with OVCAR-8 ovarian; 50% with OVCAR-5 ovarian; 32.6% with OVCAR-4 ovarian; 32.2% in the assay with SK-OV-3 ovarian. The growth in the assay on IGROV1 ovarian is 17.6%; in the assay on HS 578T breast it was 54.3%; with NCI/ADR-RES ovarian, 18%.

Take `CC(=O)N(O)CCCCCNC(=O)CCC(=O)N(O)CCCCCNC(=O)CCC(=O)N(O)CCCCCN(CCCCCCCCCC[P+](c1ccccc1)(c1ccccc1)c1ccccc1)CCCCCCCCCC[P+](c1ccccc1)(c1ccccc1)c1ccccc1`: the growth in the assay with SR leukemia is 1.64% (active); in the assay with RPMI-8226 leukemia, -13.9% (active); with OVCAR-8 ovarian it was 10.5%; in the assay on OVCAR-5 ovarian, 16.2%; in the assay with OVCAR-4 ovarian, 5.75% (active); with SK-OV-3 ovarian it was -10% (active). For the same molecule, the values for the growth in the assay on IGROV1 ovarian, in the assay with HS 578T breast and in the assay on NCI/ADR-RES ovarian were -63.9% (active), 16.3% and 73.5%, respectively.

For `CCCCc1nc2c(N)nc3ccccc3c2n1Cc1ccc(OC)cc1`, the growth in the assay on SR leukemia is 46.2%; in the assay with RPMI-8226 leukemia it was 34.1%; with OVCAR-8 ovarian, 67.4%; with OVCAR-5 ovarian it was 82.4%; with OVCAR-4 ovarian, 58.1%; with SK-OV-3 ovarian it was 74.8%. Also, the growth was 56.8% in the assay with IGROV1 ovarian, 79.8% in the assay with HS 578T breast and 59.2% in the assay on NCI/ADR-RES ovarian.

`NS(=O)(=O)c1ccc(CCn2c(-c3ccc(C(=O)O)cc3)nc(-c3ccccc3)c2-c2ccccc2)cc1`: the growth was 99.7% in the assay on SR leukemia; 100% in the assay with RPMI-8226 leukemia; 111% with OVCAR-8 ovarian; 103% in the assay with OVCAR-5 ovarian; 99.4% in the assay on OVCAR-4 ovarian; 111% in the assay with SK-OV-3 ovarian. Also, the growth in the assay with IGROV1 ovarian is 108%; with HS 578T breast it was 101%; in the assay on NCI/ADR-RES ovarian, 105%.

Consider `CN1CCN(Cc2ccc(NC(=O)c3cncc(C#Cc4cnc5ccc(O[C@@H]6CCOC6)nn45)c3)cc2C(F)(F)F)CC1`, for which the growth is -29.7% (active) in the assay on SR leukemia; -24.1% (active) with RPMI-8226 leukemia; -60.1% (active) in the assay with OVCAR-8 ovarian; -66% (active) with OVCAR-5 ovarian; -73.7% (active) in the assay with OVCAR-4 ovarian; -67.8% (active) in the assay on SK-OV-3 ovarian. Further, the growth with IGROV1 ovarian is -51.9% (active); in the assay on HS 578T breast, -46.9% (active); with NCI/ADR-RES ovarian it was -34.5% (active).

With `COc1ccccc1/C=C/C(=O)c1nnn(-c2ccc(F)cc2)c1C`, the growth is 13.2% in the assay with SR leukemia; 20.9% with RPMI-8226 leukemia; 44.9% in the assay with OVCAR-8 ovarian; 89.5% in the assay on OVCAR-5 ovarian; 59.2% in the assay with OVCAR-4 ovarian; 95.8% with SK-OV-3 ovarian. The results for the growth in the assay with IGROV1 ovarian, with HS 578T breast and with NCI/ADR-RES ovarian were 45.6%, 78.3% and 34.3%, respectively.
